Measured values: PubChem BioAssay AID720597 (Broad Institute, 2013)
Potency and affinity values are given separately. Active and inactive are the calls of the source.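 The calls were made as follows: active = fitted half-maximal dose no more than twice the top valid tested dose, for compounds that lower signal; inconclusive = fit invalid, or curve flat with activity between -70 and -30; inactive = potency past limit, curve flat within ±30, or signal increasing.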

Target: NAD-dependent protein deacylase sirtuin-5, mitochondrial (Homo sapiens) (UniProt Q9NXA8)
Sequence (Q9NXA8 whole entry, looked up): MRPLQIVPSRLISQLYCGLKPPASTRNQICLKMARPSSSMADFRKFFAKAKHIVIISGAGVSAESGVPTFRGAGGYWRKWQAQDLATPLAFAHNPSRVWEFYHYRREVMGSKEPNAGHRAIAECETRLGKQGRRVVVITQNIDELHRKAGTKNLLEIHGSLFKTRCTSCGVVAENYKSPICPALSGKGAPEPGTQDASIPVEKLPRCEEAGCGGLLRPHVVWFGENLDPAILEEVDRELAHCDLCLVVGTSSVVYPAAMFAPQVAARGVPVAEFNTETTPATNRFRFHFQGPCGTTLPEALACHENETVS
Assay: blockers of sirtuin-5 peptide desuccinylation – biochemical, fluorescence imaging, cherry-pick, set 6, dose response (AID 720597);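 also: lower AMC signal can also come from blocking the trypsin step; 0% = median of neutral control wells and -100% = median of positive control wells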
Conditions: Purified SirT5, succinyl-peptide-AMC/trypsin fluorescence; series mostly up to 15 µM; activity change, negative = inhibition: at the top concentration

Activity change, negative = inhibition, inactive:
Cc1ccc(S(=O)(=O)N(C)C[C@H]2Oc3ccc(NC(=O)Cn4cnnn4)cc3CC(=O)N([C@@H](C)CO)C[C@H]2C)cc1 6.02%
C[C@@H]1CN([C@@H](C)CO)C(=O)c2cc(NS(C)(=O)=O)ccc2O[C@@H](C)CCCCO[C@@H]1CN(C)C -18.9%
O=C(NCC[C@H]1CC[C@H](NS(=O)(=O)c2cccc(F)c2)[C@@H](CO)O1)C1CCOCC1 0.211%
COc1ccccc1-c1ccc2c(c1)O[C@H](CN(C)S(=O)(=O)c1ccccc1)[C@@H](C)CN([C@@H](C)CO)S2(=O)=O 9.71%
COc1ccc(S(=O)(=O)N(C)C[C@@H]2OCCCC[C@@H](C)Oc3ccc(NS(=O)(=O)c4ccc(F)cc4)cc3C(=O)N([C@@H](C)CO)C[C@@H]2C)cc1 -4.5% [at 16 µM]
Cc1cc(C(=O)Nc2cccc3c2O[C@@H](CN(C)Cc2ccc(Oc4ccccc4)cc2)[C@H](C)CN([C@H](C)CO)C3=O)n(C)n1 6.07%
C[C@@H]1CN([C@H](C)CO)S(=O)(=O)c2ccc(C#Cc3cccc(F)c3)cc2O[C@@H]1CN(C)S(=O)(=O)c1ccccc1F 40.1%
O=C1CNC[C@H]2[C@@H](c3ccc(C4=CCCC4)cc3)[C@H](CO)N12 34.8%
C[C@H](O)C#Cc1ccc2c(c1)O[C@H](CN(C)Cc1ccc(-c3ccccc3)cc1)[C@H](C)CN([C@H](C)CO)S2(=O)=O -26.1%
O=C(c1ccc(F)cc1)N1CC(=O)N2[C@H](C1)[C@H](c1ccc(C#CCC3CCCC3)cc1)[C@@H]2CO -22.1%
Cn1cnc(CCNC(=O)C[C@@H]2CC[C@@H]3[C@H](COC[C@H](O)CN3C(=O)C3CCCC3)O2)c1 -18.6%
C[C@@H]1CN([C@H](C)CO)C(=O)c2cc(NS(=O)(=O)c3ccc(Cl)cc3)ccc2O[C@H]1CN(C)Cc1ccc2c(c1)OCO2 16.1%
C[C@@H]1CN([C@@H](C)CO)S(=O)(=O)c2ccc(/C=C/c3ccccc3)cc2O[C@H]1CN(C)C(=O)NC1CCCCC1 22.6%
C[C@H]1CN([C@@H](C)CO)C(=O)c2c(c3ccccc3n2C)-c2ccccc2CO[C@@H]1CN(C)Cc1ccc2c(c1)OCO2 -10.7%
COCC(=O)NC[C@H]1N[C@H](CO)[C@H]1c1ccc(C2=CCCCC2)cc1 -13.8%
COc1ccc(S(=O)(=O)N(C)C[C@H]2OCCCC[C@H](C)Oc3ccc(NS(=O)(=O)c4ccc(C)cc4)cc3C(=O)N([C@H](C)CO)C[C@@H]2C)cc1 31.8%
CO[C@H]1CN(C)C(=O)c2cccc(C#N)c2OC[C@H]2O[C@H](CC[C@@H]2OC)CCN(C)C(=O)[C@H]1C 17.8%
C[C@@H]1CN([C@@H](C)CO)C(=O)c2cccc(NC(=O)c3ccncc3)c2O[C@H]1CN(C)S(C)(=O)=O 21.9%
COc1ccc(S(=O)(=O)Nc2ccc3c(c2)C(=O)N([C@@H](C)CO)C[C@@H](C)[C@H](CN(C)Cc2ccc(-c4ccccc4)cc2)O3)cc1 -10.6%
Cc1ccc(S(=O)(=O)N(C)C[C@@H]2OCCCC[C@H](C)Oc3ccc(NS(=O)(=O)c4ccccc4)cc3C(=O)N([C@H](C)CO)C[C@@H]2C)cc1 28.1%
COc1ccc(S(=O)(=O)N(C)C[C@@H]2OCCCC[C@H](C)Oc3ccc(NS(=O)(=O)c4ccc(C)cc4)cc3C(=O)N([C@H](C)CO)C[C@@H]2C)cc1 -0.742%
O=C(CN1CCOCC1)NCC[C@@H]1CC[C@H](NC(=O)Nc2ccc(F)cc2)[C@H](CO)O1 34.6%
CC(=O)N1[C@H](CO)[C@H](c2ccc(-c3ccncc3)cc2)[C@@H]1CNC(=O)CC1CC1 -8.06%
COc1ccc(C#Cc2ccc([C@@H]3[C@H]4CN(C(=O)c5cccnc5)CC(=O)N4[C@H]3CO)cc2)cc1 4.01%
C[C@H]1CN([C@@H](C)CO)C(=O)c2cc(C#CCN(C)C)cnc2O[C@H]1CN(C)Cc1ccncc1 -5.33%
COc1ccc(S(=O)(=O)N(C)C[C@H]2OCCCC[C@H](C)Oc3ccc(NS(=O)(=O)c4ccc(Cl)cc4)cc3C(=O)N([C@@H](C)CO)C[C@H]2C)cc1 10.7%
O=C(NCC[C@H]1CC[C@@H](NC(=O)C2CC2)[C@H](CO)O1)c1cc(Cl)cc(Cl)c1 -4.46%
Cc1ccc(S(=O)(=O)N(C)C[C@H]2OCCCC[C@@H](C)Oc3ccc(NS(=O)(=O)c4ccc(Cl)cc4)cc3C(=O)N([C@@H](C)CO)C[C@H]2C)cc1 21.4%
C[C@H]1CN([C@@H](C)CO)C(=O)c2cccc(NC(=O)c3nc4ccccc4s3)c2O[C@H]1CN(C)Cc1ccc(C(F)(F)F)cc1 4.41%
C[C@H](CO)N1C[C@H](C)[C@@H](CN(C)Cc2ccccc2F)Oc2cc(C#CC3CC3)ccc2S1(=O)=O 29.7%
C[C@H]1CN([C@@H](C)CO)C(=O)c2cc(NC(=O)Cn3cnnn3)ccc2O[C@@H]1CN(C)S(=O)(=O)c1ccc(F)cc1 -11.5%
O=S(=O)(NC[C@@H]1CC[C@H]2[C@H](CN2Cc2cccc(-c3ccccn3)c2)O1)c1ccccc1 1.68%
CCCC(=O)Nc1ccc2c(c1)OC[C@@H](C)N(Cc1ccccc1)C[C@H](C)[C@@H](OC)CN(C)C2=O -11.1%
COc1ccccc1C#Cc1cnc2c(c1)C(=O)N([C@@H](C)CO)C[C@H](C)[C@@H](CN(C)C)O2 -8.09%
C[C@@H]1CN([C@@H](C)CO)S(=O)(=O)c2ccc(/C=C/c3ccccc3)cc2O[C@@H]1CN(C)C(=O)Nc1cc(F)ccc1F -20.6%
Cc1ccc(S(=O)(=O)Nc2ccc3c(c2)C(=O)N([C@@H](C)CO)C[C@H](C)[C@@H](CN(C)Cc2ccc(C(F)(F)F)cc2)OCCCC[C@H](C)O3)cc1 -12.4%
O=C(C[C@@H]1CC[C@@H](NS(=O)(=O)c2ccc(F)cc2)[C@@H](CO)O1)N1CCC(Cc2ccccc2)CC1 -27.4%
Cc1ccc(S(=O)(=O)N(C)C[C@H]2OCCCC[C@@H](C)Oc3ccc(NS(=O)(=O)c4ccccc4)cc3C(=O)N([C@H](C)CO)C[C@H]2C)cc1 -8.87%
COc1ccc(NC(=O)N(C)C[C@H]2Oc3cc(C#CCC(C)C)ccc3S(=O)(=O)N([C@H](C)CO)C[C@@H]2C)cc1 -3.37%
